Screens deposited in PubChem by National Center for Advancing Translational Sciences (NCATS).
An excerpt weighted towards active compounds, which were near 2.9% of everything screened.
EPAC1 agonist: validation of human EPAC1 agonists; Potency, µM, inactives show max response, positive = active, most hits filed as activators; EPAC1 Rap1b BODIPY-GDP exchange, fluorescence; 16,000 compounds, 1% hits; further: nearly all actives have a fitted effect of over 70% in size
EPAC2 ant val: human EPAC2 antagonism, validation | Potency, µM (top dose mostly 112 µM), without a hit: top-dose activity, negative = inhibition, most hits filed as inhibitors | Q8WZA2 | EPAC2 Rap1B BODIPY-GDP exchange, fluorescence | 16,000 compounds, 1.7% hits;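 further: 100% = activation by cAMP agonist control; nearly all actives have a fitted effect of over 40% in size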
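Normalized against a 6.5 mM cAMP agonist control, compounds were tested on 100 nM EPAC2 exchanging Rap1B-bound BODIPY-GDP (250 nM) for 50 uM GDP. Fluorescence drop (ex 480, em 540 nm) was tracked at room temperature over 30 min at 5-min intervals.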
* marks the source's active call; other numbers are inactive results; i = inactive; ? = inconclusive; ! = a repeat was not active; [ ] = remark or other dose. The call rests on the fitted dose curve; in most records, active means well fitted curve in the direction sought with a large enough effect; inconclusive means small, poorly fitted or top-dose-only effect, or another doubt; inactive means no such curve, though single readings can be large; an effect the other way counts as inactive or inconclusive. Unless noted, on the % scale 0 is the no-effect control and ±100 the full control effect; potency means the concentration at half of the fitted maximal effect.

SMILES | EPAC1 agonist | EPAC2 ant val
O=C(O)[C@H](O)[C@@H](O)[C@H](O)[C@H](O)CO | -14.5% | -10.2%
COc1ccccc1CCNc1ncnc2sc(C(=O)N3CCCC3)c(C)c12 | 5.6% | -26.4%
Cc1cnc(C)c(-c2ccc3c(c2)CC(CNC(=O)Cc2c(C)[nH]c4ccccc24)O3)n1 (configuration not stated) | -6.6% | -16.5%
Nc1c2ccccc2nc2ccccc12 (tested in a mixture with another compound) | 1.3% | 79.4µM*
O=c1c(-c2cccs2)nc2cnc(Oc3ccccc3)nc2n1C1CC1 | -21.7% | -22.3%
Cc1nc2cc(NC(=O)[C@@H]3C[C@@H](Sc4ccccn4)CN3Cc3cccc(Cl)c3)ccc2s1 | 1.6% | 6.1%
OCCN(CCO)c1nc(N2CCCCC2)c2nc(N(CCO)CCO)nc(N3CCCCC3)c2n1 | 35.5µM*! | ?
CC(C)CN(C[C@@H](O)[C@H](Cc1ccccc1)NC(=O)O[C@@H]1CCOC1)S(=O)(=O)c1ccc(N)cc1 | -13.1% | -5.1%
CCOC(=O)[C@H](CCc1ccccc1)N[C@@H](C)C(=O)N1[C@@H](C(=O)O)C[C@@H]2CCC[C@@H]21 | 44.7µM* | i
Cc1[nH]cnc1C[C@H]1CCc2c(C)c3ccccc3n2C1=O | -107.7% | 0.0%
CC(O)[C@H]1CC[C@H]2[C@@H]3CC[C@@H]4C[C@@H](O)CC[C@]4(C)[C@H]3CC[C@]12C (some centres not stated) | 19.1% | -3.0%
Cc1nc2cnc(Oc3ccccc3)nc2n(Cc2cccs2)c1=O | 24.5% | ?
CCCCCCCCCCCCCCCC[N+](C)(C)CC | -65.3% | 56.2µM*
O=C(c1cccc(F)c1)N1CCC2(CC1)CCN(c1cccc(-c3ccccc3)c1)CC2 | -6.2% | -17.5%
Cc1cc(-c2ccnc(-n3ncc(C(=O)NCC4COCCO4)c3C)n2)c(C)s1 (configuration not stated) | -9.9% | -8.8%
COc1cc(-c2noc(C)c2-c2ccc3[nH]ccc3c2)cc(OC)c1OC | -72.6% | 79.4µM*
O=C(Nc1cc(C(=O)Nc2ccc(S(=O)(=O)O)cc2S(=O)(=O)O)cc(C(=O)Nc2ccc(S(=O)(=O)O)cc2S(=O)(=O)O)c1)Nc1cc(C(=O)Nc2ccc(S(=O)(=O)O)cc2S(=O)(=O)O)cc(C(=O)Nc2ccc(S(=O)(=O)O)cc2S(=O)(=O)O)c1 | ? | -18.5%
O=c1c(-c2cccs2)nc2cnc(Oc3ccccc3)nc2n1Cc1cccs1 | 10.8% | -22.4%
COc1ccc2[nH]cc(CCNc3nc(-c4cccc(C#N)c4)nc4ccccc34)c2c1 | 112µM* | -27.7%
C[C@]12CC[C@@H]3c4ccc(O)cc4CC[C@H]3[C@@H]1CC[C@@H]2OP(=O)(O)O | 1.7% | 1.4%
CCCCCCCCCC[n+]1ccc(/C=C/c2c[nH]c3ccccc23)cc1 | 100µM* | i
CCOC(=O)C1=C(C)NC(C)=C(C(=O)OCC)C1c1c(F)c(F)c(F)c(F)c1F | -23.4% | 35.5µM*
Nc1ccc(O)c(C(=O)O)c1 | ? | 7.7%
CCC(C)[C@H]1COCCS(=O)(=O)N1Cc1ccc(Br)cc1 (some centres not stated) | -123.9% | 10µM*
COc1cccc(Nc2ncc3ncc(=O)n(Cc4cccs4)c3n2)c1 | 112µM* | -13.6%
SMILES | EPAC1 agonist | EPAC2 ant val
COc1ccc(C(=O)/C(Br)=C\C(=O)O)cc1 | -12.7% | 6.6%
CN(C)C(=O)c1ccc(-c2nc(N(C)Cc3ccco3)c3ccccc3n2)cc1 | ? | -21.0%
O=C(Oc1ccccc1)N1CCC2(CC1)CCN(c1cccc(-c3ccccc3)c1)CC2 | 18.6% | -13.7%
COc1cccc(CN2C(=O)NC(C)(C3CCN(Cc4cnn(C)c4C)CC3)C2=O)c1OC (configuration not stated) | -6.0% | ?
O=C(c1cccc(F)c1)N1CCC[C@@]2(CCN(c3cccc(-c4ccccc4)c3)C2)C1 | -39.2% | -27.9%
CC(C)=CCc1c2c(c3occ(-c4ccc(O)c(O)c4)c(=O)c3c1O)C=CC(C)(C)O2 | -151.2% | 25.1µM*
CCOC(=O)C1=C(C)NC(C)=C(C(=O)OCC)C1c1ccccc1C=CC(=O)OC(C)(C)C | -59.3% | -23.8%
O=C(O)[C@H](O)c1ccccc1 | -7.2% | -11.6%
COc1ccc(C(=O)CC(=O)c2ccc(C(C)(C)C)cc2)cc1 | -40.2% | 2.9%
c1cncc(OC2CCN(Cc3ccc4c(c3)CN(Cc3ccc5c(c3)OCCO5)CCO4)CC2)c1 | 7.1% | -15.0%
COC(=O)c1c(OCc2ccccn2)cc(=O)n2c1CCN(Cc1ccc3c(c1)CCCN3C)CC2 | -11.0% | ?
COc1cccc(-c2nc3cc4c(cc3cc2CN(C(=O)c2cccs2)C2CC2)CCC4)c1OC | -3.7% | ?
C[C@@]12CCC3c4ccc(O)cc4CCC3C1CCC2O (some centres not stated) | 10.4% | -19.9%
Cc1cc(C(=O)N2CCOc3ccc(CN4CCC(Oc5cccnc5)CC4)cc3C2)c(C)o1 | -12.7% | 9.1%
Cc1cc(/C=C/c2ccnc3ccccc23)ccc1N(C)C | 100µM* | 150.3%
S=C(S)O[C@@H]1C[C@@H]2C[C@H]1[C@@H]1CCC[C@H]21 | -2.3% | 50.1µM*
COc1cccc(Nc2ncc3nc(-c4cccs4)c(=O)n(Cc4cccs4)c3n2)c1 | ? | 4.1%
CCCCC/C=C\C/C=C\C/C=C\C/C=C\CCCC(=O)O | -16.6% | ?
NC(=NCCCCCCN=C(N)/N=C(\N)Nc1ccc(Cl)cc1)/N=C(\N)Nc1ccc(Cl)cc1 | -12.7% | 79.4µM*!
O=c1cnc2cnc(Oc3cccc(Cl)c3)nc2n1Cc1ccc(F)cc1 | 8.1% | 10µM*
O=C(Cn1cc2ccccc2n1)N1CCOc2ccc(C(O)C3CCCCC3)cc2C1 (configuration not stated) | -24.6% | ?
CCCCCCCCCCCCCCCC[n+]1ccc(/C=C/c2c(C)[nH]c3ccccc23)cc1 | -44.6% | ?
CN(C)c1ccc(-c2nc(N(C)Cc3ccco3)c3ccccc3n2)cc1 | ? | -16.3%
COc1ccc(C(=O)N2CCC[C@@]3(CCN(Cc4ccncc4)C3)C2)cc1 | -51.1% | -4.2%
Cc1ccc2nc(CNC(=O)c3cc(NC(=O)c4ccccc4)cc4ncn(C5CCCC5)c34)cn2c1 | ? | -7.6%
SMILES | EPAC1 agonist | EPAC2 ant val
CCCCCCC/C=C\CCCCCCCCC(=O)O | -25.7% | 28.2µM*
O=c1c(-c2ccc(Cl)cc2)nc2cncnc2n1Cc1ccccc1 | ? | -27.7%
COc1cccc(C(=O)N(Cc2cc3ccc(C)cc3nc2N(C)C)C2CC2)c1OC | -1.9% | 14.1µM*
O=C1OC2(c3ccccc31)c1cc(I)c(O)c(I)c1Oc1c2cc(I)c(O)c1I | 31.6µM* | i
CCCCC(=O)O[C@H]1CC[C@H]2[C@@H]3CCc4cc(O)ccc4[C@H]3CC[C@]12C | -110.4% | 50.1µM*
COc1ccc(F)c(CN2CCC3(CCC(CNC(=O)c4cc(C)nn4C)O3)CC2)c1 (configuration not stated) | -13.2% | -27.0%
